Measurements from paper PMC5540273 (PLoS ONE, 2017).

test system: T1, YSK1; conditions: concentration: 1 μM, replicates: in singlicate; n = 1
T1 construct: gene STK25
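Also: KINOMEscan kinase panel screen.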

SMILES | %Inh [%]
Cc1ccc(-c2nc(Nc3ccncc3)c3ccccc3n2)s1 [GSK189015] | 0
CNc1nc(-c2ccc3c(N)n[nH]c3c2)cc(N2C[C@@H](C(=O)NC3CCCCC3)OC[C@H]2C)n1 [GSK2375584] | 5
Cn1cnc2c(N)ncnc21 [SKF-97623] | 0
Fc1ccc(-c2nc[nH]c2-c2ccncc2)cc1 [SB-217360] | 0
COc1cccc(NC(=O)Nc2ccc(C)c(-c3ccc(C(=O)Nc4ccncc4)cc3)c2)c1 [GSK1398474] | 4
Nc1ncnc2occ(-c3ccc4c(c3)CCN4C(=O)Cc3cc(F)ccc3F)c12 [GSK2645446] | 4
COc1ccc(CSc2nnc(-c3ccc4nccn4c3)o2)cc1C(F)(F)F | 14
Cc1cccc2c(-c3ccncn3)c(-c3ccc(F)cc3)nn12 [GW515532] | 8
Cc1ccccc1-c1cc(-c2c[nH]nc2-c2ccccn2)ccn1 [GW680061] | 3
CCCCc1nn2ncccc2c1-c1ccnc(NC2CC2)n1 [GW684374] | 25
CCn1c(-c2ccccc2)nc2cnccc21 [SB-733416] | 0
Cn1cncc1-c1cc2c(Nc3ccc(OCc4ccccc4)cc3)ncnc2cn1 [GW281179] | 4
Cc1c(Cn2c3ccccc3n3c(=O)cc(N4CCOCC4)nc23)cccc1C(F)(F)F [GSK2306394] | 0
CS(=O)(=O)CCNCc1nc(-c2ccc3ncnc(Nc4ccc(OCc5ccccc5)c(Cl)c4)c3c2)cs1.Cl [GW582764] | 0
COC(=O)C(NC(=O)NC1CCN(c2ccnc(Nc3ccc(F)cc3)n2)C1)c1ccccc1 (stereo not shown) [GSK1379712] | 14
Cc1ccc(NC(=O)Nc2ccc(Cl)c(C(F)(F)F)c2)cc1-c1ccc(C(=O)Nc2ccncc2)cc1 [GSK1398470] | 0
COc1ccc(-c2coc3ccc(-c4nnc(C)o4)cc23)cc1 | 1
COC(=O)c1cccc(NC(=O)NC2CCN(c3ccnc(Nc4ccc(OC)cc4)n3)C2)c1 (stereo not shown) [GSK1379746] | 0
CC(=O)c1c(C)c2cnc(Nc3ccn(C)n3)nc2n(C2CCCC2)c1=O | 0

SMILES | %Inh [%]
CC(=O)c1c(C)c2cnc(Nc3ccc(N4CCNCC4)cn3)nc2n(C2CCCC2)c1=O | 0
CNC(=O)c1ccc(C)c(-n2c(C)cc(OCc3ccc(F)cc3F)c(Br)c2=O)c1 | 0
FC(F)(F)c1ccccc1-c1cc(-c2c[nH]nc2-c2ccccn2)ccn1 [GW679396] | 0
CCn1c(-c2c(N)noc2C)nc2cnccc21 [SB-737856] | 58
Fc1ccc(-c2nn3cccc(F)c3c2-c2ccncc2)cc1 [GW475620] | 0
CS(=O)(=O)Cc1ccc(Nc2nccc(-c3c(-c4cccc(NC(=O)C5CCCCC5)c4)nn4ncccc34)n2)cc1 [GSK350559] | 0
CC(C)c1cc(-c2ccc3c(N)n[nH]c3c2)nc(N)n1 [GSK2250882] | 14
Nc1cccc(-c2ccc3c(N)n[nH]c3c2)n1 [GSK2192730] | 26
COc1nccc(-c2c(-c3ccc(F)cc3)ncn2CCCN2CCOCC2)n1 [SB-282852] | 0
Cc1ccc(NC(=O)Nc2ccccc2)cc1-c1ccc(C(=O)Nc2ccncc2)cc1 [GSK1398471] | 21
O=C(Nc1n[nH]c2nc(-c3cccs3)c(Br)cc12)C1CC1 [SB-735297] | 0
O=C(Nc1n[nH]c2nc(-c3cccs3)c(Br)cc12)C1CCCC1 [SB-743341] | 0
O=c1cc(N2CCOCC2)nc2n(Cc3ccccc3F)ccn12 [GSK2297428] | 0
Cl.Cl.Cl.N#Cc1ccc(CCNc2nccc(-c3cccc(CN4CCNCC4)c3)n2)cc1 [GSK2137462] | 0
CSc1ccc(-c2nc3n(c2-c2ccncc2)CCC3)cc1 [SKF-105561] | 0
Cc1ccc(NC(=O)Nc2ccccc2F)cc1-c1ccc(C(=O)Nc2ccncc2)cc1 [GSK1398477] | 3
CCc1ccc(-c2ccc3c(c2)-c2n[nH]cc2S(=O)(=O)N3C)cc1 | 0
COc1ccc(Nc2nccc(N3CCC(NC(=O)c4cc5ccccc5s4)C3)n2)cc1 (stereo not shown) [GSK1379738] | 7
